# Assay results: PubChem BioAssay (NCATS)
# Results filed as inconclusive are left out. Activity calls are given as the source filed them. The call rests on the fitted dose curve; in most records, active means well fitted cell-killing curve with a large enough effect; inconclusive means small, poorly fitted or top-dose-only effect; inactive means flat fitted curve, though single readings scatter.
# Assay: Cell Viability - LYMP2-006 (AID 978); further: nearly all actives have a fitted effect of over 60% in size
# Settings: LYMP2-006 lymphoblastoid cell viability, qHTS; series mostly up to 92.2 µM; activity change, negative = cytotoxicity: at the top concentration
# From the text: NIH Chemical Genomics Center [NCGC]
# NIH Molecular Libraries Screening Centers Network [MLSCN]
# National Institutes of Environmental Health Sciences [NIEHS]
# National Toxicology Program [NTP]
# We have developed a 1536-well cell-based assay for quantitative high throughput screening (qHTS) against a number of cell lines to determine in vitro cytotoxicity of small molecules. This particular assay uses a human lymphoblastoid cell line (LYMP2-006) purchased from Coriell Institute for Medical Research.
# NCGC Assay Protocol Summary:
# The CellTiter-Glo luminescent cell viability assay (Promega) is a homogeneous method to measure the number of viable cells in culture. The end point readout of this assay is based on quantitation of intracellular ATP, an indicator of metabolic activity, using the luciferase reaction. Luciferase catalyzes the oxidation of beetle Luciferin to oxyluciferin and light in the presence of ATP. The luminescent signal is proportional to amount of ATP present.
# Using the CellTiter-Glo luminescent cell viability assay, the amount of cellular ATP was measured in the lymphoblastoid cell line with complete culture medium following compound treatment for 24 hours. The assay was performed in opaque white Kalypsys 1536-well plates. In the screen, tetraoctylammonium bromide was used as positive control. Library compounds were measured for their ability to cause acute toxicity in the cell line, as reflected by a decrease in intracellular ATP levels, in a concentration-dependent manner. […] AC50 values were determined from concentration-response data modeled with the standard Hill equation.
# qHTS protocol for CellTiter Glo lymphoblastoid cellular assay
# [Step] [Parameter] [Value] [Description]
# 1. Reagent; 5 uL; 2500 lymphoblastoid cells/well
# 2. Time; 5 hr; 37 C incubation
# 4. Controls; 23 nL; Tetraoctylammonium bromide 6.4pM to 92 uM
# 5. Time; 24 hr; 37 C incubation
# 6. Reagent; 5 uL; CellTiter Glo reagent
# 7. Time; 30 min; Room Temperature
# 8. Detection; Luminescence; Viewlux plate reader
# Keywords: cell viability, cytotoxicity, lymphoblastoid cell line, luminescence, NTPHTS, NTPHTS_NCGC, NIEHS, DSSTox, MLSMR, MLSCN, NIH Roadmap, qHTS, NCGC
# On the % scale 0 is the no-effect control and ±100 the full control effect; potency means the concentration at half of the fitted maximal effect.
Compound,"activity change, negative = cytotoxicity",Potency
C=C(Cl)Cl,0.154% (inactive),
Cc1ccc(O)c(C)c1,-1.63% (inactive),
C=CCc1ccc(OC)cc1,-6.9% (inactive),
Cc1ccc([N+](=O)[O-])cc1C,5.14% (inactive),
CCOCN(C(=O)CCl)c1c(C)cccc1CC,,50.1 µM (active)
Oc1ccc(Cl)cc1Cl,8.26% (inactive),
CCOc1ccc(N)cc1,-2.69% (inactive),
CCCCOCCOP(=O)(OCCOCCCC)OCCOCCCC,1.89% (inactive),
CCCCCCCC(=O)Cl,5.8% (inactive),
Clc1ccc2ccccc2c1,2.28% (inactive),
C=CCc1ccc2c(c1)OCO2,-0.917% (inactive),
CCSC(=O)Cl,-0.715% (inactive),
CC(C)(C)OOC(C)(C)C,2.06% (inactive),
O=C(Cl)C(Cl)(Cl)Cl,-2.28% (inactive),
S=C=Nc1cccc2ccccc12,-8.77% (inactive),
C1CCC2CCCCC2C1 (stereo not given),-7.55% (inactive),
CC(O)CCl (stereo not given),-5.7% (inactive),
C=C(C)C#N,-7.82% (inactive),
BrCCBr,-2.88% (inactive),
CCNc1nc(Cl)nc(NC(C)C)n1,-7.95% (inactive),

Compound,"activity change, negative = cytotoxicity",Potency
Cc1ccc2ccccc2c1,-13.7% (inactive),
C=CC(=O)OCC,-0.559% (inactive),
O=NN(c1ccccc1)c1ccccc1,-2.67% (inactive),
Cc1cccc(C#N)c1,11.3% (inactive),
c1ccc2c(c1)CCCC2,-7.69% (inactive),
ClC1=C(Cl)C2(Cl)C3C4C=CC(C4)C3C1(Cl)C2(Cl)Cl (stereo not given),,39.8 µM (active)
O=[N+]([O-])c1ccc(Cl)c(Cl)c1,-7.43% (inactive),
O=C(O)COc1ccc(Cl)cc1Cl,,inactive
Nc1ccccc1Cl,-2.8% (inactive),
CCOP(=S)(OCC)SCSC(C)(C)C,-1.12% (inactive),
O=[N+]([O-])c1cccc2ccccc12,3.24% (inactive),
N#CCCCl,,inactive
C=CC(C)=O,-0.996% (inactive),
O=C=NC1CCCCC1,,inactive
COC1=CC(=O)O[C@@H](/C=C/c2ccc3c(c2)OCO3)C1,-10.5% (inactive),
NC(=S)Nc1ccccc1,,inactive
Cc1ccccc1N,,inactive
CCCOC(=O)c1ccccc1C(=O)OCCC,-6.47% (inactive),
CC(Cl)Cl,1.91% (inactive),
COc1ccc(N)cc1,1.26% (inactive),
